Here are results for 38 compounds from the supplement of paper PMC12024424.

Structures can show the parent of a compound that is named as a salt.

For this assay, the system named is Staphylococcus aureus Sa2 (MRSA, cystic fibrosis isolate). The assay can be described thus: growth reduction vs untreated control (OD550); higher = stronger antibacterial activity. Particulars: 0.1 mM; 24 h. As to the method:
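Single-dose screen of the MedChem Express Drug Repurposing Library (0.1 mM, 1% DMSO) against planktonic MRSA S. aureus Sa2 (CF isolate) in TSB in 96-well plates, 37 °C aerobic, 24 h. Assays were run in triplicate and repeated twice.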
`CN1CCCC(CC2c3ccccc3Sc3ccccc32)C1` (stereo not drawn) [Metixene hydrochloride hydrate] registered a growth reduction of 100%.

In the case of `Cc1ccc(Cl)c(Nc2ccccc2C(=O)O)c1Cl` [Meclofenamate (sodium)], the growth reduction came out at 97.2%. Regarding `CC/C(=C(\c1ccccc1)c1ccc(OCCN(C)C)cc1)c1ccccc1` [Tamoxifen], the growth reduction was determined as 100%. Then `CNC(=O)c1cc(Oc2ccc(NC(=O)Nc3ccc(Cl)c(C(F)(F)F)c3)cc2)ccn1` [Sorafenib], with 93.5%; and `C[C@@H](NCCCc1cccc(C(F)(F)F)c1)c1cccc2ccccc12` [Cinacalcet], with 97.4%; and `Cc1cccc(/C=N/Nc2cc(N3CCOCC3)nc(OCCc3ccccn3)n2)c1` [Apilimod], with 100%. Then `O=C(O)c1ccc2c(c1)CCCC(c1ccc(Cl)cc1Cl)=C2c1ccc(O[C@H]2CCN(CCCF)C2)cc1`, with 100%; and `C#C[C@]1(O)CC[C@H]2[C@@H]3CCc4cc(O)ccc4[C@H]3CC[C@@]21C` [Ethynyl Estradiol], with 99.9%; and `Cc1cc2c(cc1CC(=O)c1sccc1S(=O)(=O)Nc1onc(C)c1Cl)OCO2` [Sitaxsentan (sodium)], with 98%. Then `NC1=NCC2c3ccccc3Cc3ccccc3N12` (stereo not drawn) [Epinastine], with 100%; and `Cc1ccc(NC(=O)C2(c3ccc4c(c3)OC(F)(F)O4)CC2)nc1-c1cccc(C(=O)O)c1` [Lumacaftor], with 92.9%. `OCCN1CCN(CCCN2c3ccccc3Sc3ccc(Cl)cc32)CC1` [Perphenazine]: the growth reduction was 100%. Turning to `C=CC(=O)Nc1cc(Nc2nccc(-c3cn(C4CC4)c4ccccc34)n2)c(OC)cc1N(C)CCN(C)C` [Almonertinib (hydrochloride)], the growth reduction amounted to 100%.

Turning to `CC(C)c1cc(Oc2c(Br)cc(NC(=O)CC(=O)O)cc2Br)ccc1O` [Eprotirome], the growth reduction turned out to be 99.3%. For `CC(=O)Oc1cccc2c1C(=O)c1c(OC(C)=O)cc(C(=O)O)cc1C2=O` [Diacerein] the value was 93.4%.

`O=C(c1ccc(OCCN2CCCCC2)cc1)c1c(-c2ccc(O)cc2)sc2cc(O)ccc12` [Raloxifene (hydrochloride)] yielded a growth reduction of 99.8%.

In turn, `Cn1cnc([N+](=O)[O-])c1C[N+](C)(C)C/C=C/C(=O)Nc1cc2c(Nc3ccc(Cl)c(Br)c3)ncnc2cn1` [Tarloxotinib (bromide)] registered a growth reduction of 99.6%. Compound `COc1cc(C)c2c(Oc3cccc(C(F)(F)F)c3)c(OC)cc(NC(C)CCCN)c2n1` (stereo not drawn) [Tafenoquine (Succinate)] registered a growth reduction of 100%. Then `Cc1ccc(C(=O)c2cc(O)c(O)c([N+](=O)[O-])c2)cc1` [Tolcapone], with 100%. `Fc1ccc(C(c2ccc(F)cc2)N2CCN(C/C=C/c3ccccc3)CC2)cc1` [Flunarizine (dihydrochloride)] showed a growth reduction of 94.4%.

`Cc1c2c(nn1C)CSCc1cc(n(C)n1)CSc1cc(c3ccccc3c1)OCCCc1c(C(=O)O)n(C)c3c-2c(Cl)ccc13`: the growth reduction came to 100%.

`Cc1ccc(C(=O)N(CCCN)[C@@H](c2nc3cc(Cl)ccc3c(=O)n2Cc2ccccc2)C(C)C)cc1` [Ispinesib] showed a growth reduction of 100%. For `CC[C@H](C)C(=O)O[C@H]1C[C@@H](C)C=C2C=C[C@H](C)[C@H](CC[C@@H]3C[C@@H](O)CC(=O)O3)[C@H]21` [Lovastatin] the value was 100%. The compound `COC1=C(OC)C(=O)C(CCCCCCCCCC[P+](c2ccccc2)(c2ccccc2)c2ccccc2)=C(C)C1=O` [Mitoquinone (mesylate)] had a growth reduction of 100%. The compound `CC(C(=O)O)c1ccc2c(c1)CC(=O)c1ccccc1S2` (stereo not drawn) [Zaltoprofen] returned a growth reduction of 96.7%. For `CCCCCCCCCCCCCCCC[N+](C)(C)CCN(Cc1ccc(OC)cc1)c1ncccn1` [Thonzonium (bromide)], the growth reduction was found to be 100%. For `CC1=C(/C=C/C(C)=C/C=C/C(C)=C/C(=O)Nc2ccc(O)cc2)C(C)(C)CCC1` [Fenretinide] the value was 100%. For `C=C[C@@H]1C[C@]1(NC(=O)[C@@H]1C[C@@H]2CN1C(=O)[C@H](C(C)(C)C)NC(=O)O[C@@H]1C[C@H]1CCCCCc1nc3ccc(OC)cc3nc1O2)C(=O)NS(=O)(=O)C1CC1` [Grazoprevir potassium salt] the value was 97.2%; for `C/C=C(/C(=C/C)c1ccc(O)cc1)c1ccc(O)cc1` [Dienestrol], 99.7%. For `COc1cc(C(=O)O)ccc1NC(=O)[C@@H]1N[C@@H](CC(C)(C)C)[C@](C#N)(c2ccc(Cl)cc2F)[C@H]1c1cccc(Cl)c1F` [Idasanutlin] the value was 100%; for `Cc1ccc2c(=O)c3cccc(CC(=O)O)c3oc2c1C` [Vadimezan], 100%. With `CN(CCCCCCCCCCN(C)C(=O)Oc1cccc([N+](C)(C)C)c1)C(=O)Oc1cccc([N+](C)(C)C)c1` [Demecarium Bromide], the growth reduction turned out to be 100%. For `CCCCc1oc2ccccc2c1C(=O)c1cc(I)c(OCCN(CC)CC)c(I)c1` [Amiodarone (hydrochloride)] the value was 100%. For `Fc1ccc2c(CCNCc3cccc(OCC(F)(F)C(F)F)c3)c[nH]c2c1` [Idalopirdine Hydrochloride] the value was 100%; for `Oc1c(Cl)cc(Cl)cc1Sc1cc(Cl)cc(Cl)c1O` [Bithionol], 99.2%. For `Cc1ccc(-c2cc(C(F)(F)F)nn2-c2ccc(S(N)(=O)=O)cc2)cc1` [Celecoxib] the value was 95.6%.

`Cc1cc(C)cc([C@@H]2CCCN2Cc2ccc(Oc3ccc(C(N)=O)cc3F)cc2)c1` [Aticaprant] had a growth reduction of 100%.

Regarding `CC(=O)O[C@@H]1CC[C@@]2(C)[C@@H](CC[C@]3(C)[C@@H]2C(=O)C=C2[C@@H]4[C@@H](C)[C@H](C)CC[C@]4(C)CC[C@]23C)[C@@]1(C)C(=O)O`, the growth reduction was determined as 100%.
